Results from publication doi:10.1101/2024.03.05.583629.

Target: pT7_6His-AlfaTag-ZIF268 (human, UniProt P18146 335-423)
Test: PADIT-seq
Settings: dsDNA, one strand shown

| Sequence | binding signal [log2FC] |
| --- | --- |
| CTCGAGGATATCAAGATCTGGCCTCGGCCGGTGGGCGGGAACCTCTAGCTAGCCGACTCACTATAGGGATAATCGCCCTGAGCAAAGACC | 1.3 ± 0.0687 |
| CTCGAGGATATCAAGATCTGGCCTCGGCGCGCCCGCGGGAACCTCTAGCTAGCCGACTCACTATAGGGATAATCGCCCTGAGCAAAGACC | 0.783 ± 0.131 |
| CTCGAGGATATCAAGATCTGGCCTCGGCAGACCACGCGGAACCTCTAGCTAGCCGACTCACTATAGGGATAATCGCCCTGAGCAAAGACC | 0.0219 ± 0.102 |
| CTCGAGGATATCAAGATCTGGCCTCGGCGCGTGGGACGGAACCTCTAGCTAGCCGACTCACTATAGGGATAATCGCCCTGAGCAAAGACC | 1.73 ± 0.101 |
| CTCGAGGATATCAAGATCTGGCCTCGGCCGCCCACATGGAACCTCTAGCTAGCCGACTCACTATAGGGATAATCGCCCTGAGCAAAGACC | 1.03 ± 0.0882 |
| CTCGAGGATATCAAGATCTGGCCTCGGCATACCACGCGGAACCTCTAGCTAGCCGACTCACTATAGGGATAATCGCCCTGAGCAAAGACC | 0.123 ± 0.0818 |
